25 compounds from PubChem BioAssay (Tox21) can be followed below.

Inconclusive results are not listed. A call without a number means that no potency is given here. The source made the active and inactive calls. Calls come from the whole dose curve; as a rule, active = well fitted cell-killing curve with a large enough effect in the repeat runs; inconclusive = weak or mixed curves, or effect the other way; inactive = flat fitted curve, though single readings scatter.

The test can be described thus: qHTS RealTime-Glo MT Cell Viability Assay in HEK293 cells - 8 hour (AID 1224887). Note: top concentration of the series differs between compounds; nearly all actives have a fitted effect of over 50% in size. Conditions: RealTime-Glo luminescence; series mostly up to 76.8 µM. The gist of the method: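 Measured as luminescence from the same continuously cultured HEK293 wells at successive time points (0, 8, 16, 24, 32, 40 h) after compound addition. Reagent present from seeding; dosing at 5 h; incubation 37 C.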
As for `NC(CSCC(=O)O)C(=O)O` (stereo not given), the Potency result is “inactive”.
Next, `O=C(O)CNC(=O)c1ccc([N+](=O)[O-])cc1`: “inactive”; `N=C(N)c1ccc(OCCCOc2ccc(C(=N)N)cc2)cc1`: “inactive”.
Regarding `CCCCCCCCCCCCCCCCC`, the Potency entry was “inactive”.
For the compound `CN(C)CCCNCCCN(C)C`, the Potency result was “inactive”.
For the compound `COc1ccc2c(c1)c(CC(=O)OCC(=O)O)c(C)n2C(=O)c1ccc(Cl)cc1`, the Potency result was “inactive”.
Next, `CCCCOCCOCCOCCCC`: “inactive”; `COC(C)(C)CCCC(C)CC=O` (stereo not given): “inactive”.
Next, `CCCN1CCCC[C@H]1C(=O)Nc1c(C)cccc1C`: “inactive”.
Next, `O=C(O)CCCl`: “inactive”.
Turning to `COc1nc(N)nc2c1ncn2[C@@H]1O[C@H](CO)[C@@H](O)[C@@H]1O`, the Potency result was “inactive”.
The same measure for `C1OCOCO1`: “inactive”; for `Cc1cc2c(cc1S(N)(=O)=O)S(=O)(=O)CCC2`: “inactive”.
Take `O=c1n(CCO)c(=O)n(CCO)c(=O)n1CCO`: the Potency result is “inactive”.
Next, `CCCCCCCCCCCCN(CCCCCCCCCCCC)CCCCCCCCCCCC`: “inactive”.
As to `CCS(=O)(=O)c1ccc(OC)c(C(=O)OC)c1`, the Potency result was “inactive”.
Next, `N=C(N)c1ccccc1`: “inactive”; `CN1C(=O)N(C)C(O)C1O` (stereo not given): “inactive”; `CC(C)NC(=O)NC(C)C`: “inactive”.
For `Brc1c(NC2=NCCN2)ccc2nccnc12`, the Potency entry is “inactive”.
The same measure for `CN(C(=O)c1c(O)c2ccccc2n(C)c1=O)c1ccccc1`: “inactive”; for `CC(C)NCCCC1(C(N)=O)c2ccccc2-c2ccccc21`: “inactive”; for `C=C(C)C(=O)OCCCCCCCC(C)C`: “inactive”.
`CC(NC(CCc1ccccc1)C(=O)O)C(=O)N1C(=O)N(C)CC1C(=O)O` (stereo not given): the Potency result was “inactive”.
Next, `CCOC(=O)[C@H](CCc1ccccc1)N[C@@H](C)C(=O)N1[C@H](C(=O)O)C[C@@H]2CCC[C@@H]21`: “inactive”.
